In PubChem BioAssay (Tox21) one finds outcome and Potency data, which are given here for 24 compounds.

The nature of experiment [1]: qHTS assay to identify small molecule antagonists of the glucocorticoid receptor (GR) signaling pathway - cell viability counter screen (AID 720693). Note: nearly all actives have a fitted effect of over 55% in size. A general note: qHTS replaces the single test concentration by a dilution series.
The nature of experiment [2]: qHTS assay for identifying genotoxic compounds that show differential cytotoxicity against isogenic chicken DT40 cell lines with known DNA damage response pathways - wild type cell line (AID 743012). Note: nearly all actives have a fitted effect of over 60% in size. Note: potency is the fitted concentration of half-maximal effect. The method in brief: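 Quantitative HTS on parental DT40 cells: 40 h compound treatment at 37 C/5% CO2, with viability then determined by CellTiter-Glo luminescence. Values serve as the DNA repair-proficient reference for differential cytotoxicity.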

Experiment [3] is described as follows: qHTS assay for identifying genotoxic compounds that show differential cytotoxicity against isogenic chicken DT40 cell lines with known DNA damage response pathways - Rev3 mutant cell line (AID 743014). Note: nearly all actives have a fitted effect of over 55% in size. Note: potency is the fitted concentration of half-maximal effect.
A short description of experiment [4]: qHTS assay for identifying genotoxic compounds that show differential cytotoxicity against isogenic chicken DT40 cell lines with known DNA damage response pathways - Rad54/Ku70 mutant cell line (AID 743015). Note: nearly all actives have a fitted effect of over 60% in size. Note: potency is the fitted concentration of half-maximal effect.
Experiment [5] is described as follows: qHTS assay to identify small molecule antagonists of the androgen receptor (AR) signaling pathway - cell viability counter screen (AID 743033; note: nearly all actives have a fitted effect of over 45% in size).
Experiment [6] can be described thus: qHTS assay to identify small molecule antagonists of the androgen receptor (AR) signaling pathway using the MDA cell line - cell viability counter screen (AID 743041; note: nearly all actives have a fitted effect of over 45% in size). In short, it runs like this: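 Cells were plated at 3,000 per well and left 5 h. Compounds in DMSO were then pinned in, followed by R1881. After 16 h at 37C, CellTiter-Fluor fluorescence gave viability.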

Experiment [7] concerns the target Androgen receptor (Homo sapiens) (UniProt P10275). Briefly: qHTS assay to identify small molecule agonists of the androgen receptor (AR) signaling pathway (AID 743036; active = well fitted activation curve with a large enough effect in the signal ratio in the repeat runs, with a control signal flat, not every such curve was filed as active; the % refers to the signal ratio). The method in brief: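 AR-UAS-bla HEK293 cells, plated 4 h before dosing, were treated with compound for 16 h at 37C. beta-Lactamase reporter read after 2 h with LiveBLAzer B/G FRET substrate at room temperature.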

For experiment [8] the target is unchanged. Briefly: qHTS assay to identify small molecule agonists of the androgen receptor (AR) signaling pathway using the MDA cell line (AID 743040; note: nearly all actives have a fitted effect of over 20% in size). The method in brief:
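Cells plated, 5 h at 37C/0% CO2; compound or DMSO pinned; 16 h at 37C; ONE-Glo added; luminescence measured after 30 min at room temperature. Reporter line: MDA-kb2 with MMTV-luciferase responsive to AR and GR.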

Experiment [9] shares this target. Kind of experiment: qHTS assay to identify small molecule antagonists of the androgen receptor (AR) signaling pathway using the MDA cell line (AID 743042; note: nearly all actives have a fitted effect of over 55% in size). In short, it runs like this:
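Antagonist mode: compounds plus R1881 agonist added to MDA-kb2 AR-luc cells, incubated 16 h at 37C. Luciferase reporter luminescence quantified, with multiplexed CellTiter-Fluor readout for cell viability.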

Experiment [10] shares this target. Briefly: qHTS assay to identify small molecule antagonists of the androgen receptor (AR) signaling pathway (AID 743035; active = well fitted inhibition curve with a large enough effect in the signal ratio in the repeat runs, not every such curve was filed as active; the % refers to the signal ratio). In short, it runs like this:
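Cell line: GeneBLAzer AR-UAS-bla GripTite (HEK293). Stimulus: R1881 added after compound. Exposure: 16 h, 37C, 5% CO2. Readout: LiveBLAzer B/G FRET fluorescence after 2 h at room temperature.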

Where “and” joins values, the source holds several entries; their conditions need not be identical. Equal values may be shown once. Results filed as inconclusive are left out. Where a structure was tested more than once in an assay, its records may differ in their call. Calls of active or inactive are those of the source. Unless noted, calls come from the whole dose curve; as a rule, active = well fitted curve in the direction sought with a large enough effect in the repeat runs; inconclusive = weak or mixed curves; inactive = no such curve, though single readings can be large; an effect the other way counts as inactive or inconclusive.

Androgen receptor (Homo sapiens), sequence (P10275 whole entry, looked up): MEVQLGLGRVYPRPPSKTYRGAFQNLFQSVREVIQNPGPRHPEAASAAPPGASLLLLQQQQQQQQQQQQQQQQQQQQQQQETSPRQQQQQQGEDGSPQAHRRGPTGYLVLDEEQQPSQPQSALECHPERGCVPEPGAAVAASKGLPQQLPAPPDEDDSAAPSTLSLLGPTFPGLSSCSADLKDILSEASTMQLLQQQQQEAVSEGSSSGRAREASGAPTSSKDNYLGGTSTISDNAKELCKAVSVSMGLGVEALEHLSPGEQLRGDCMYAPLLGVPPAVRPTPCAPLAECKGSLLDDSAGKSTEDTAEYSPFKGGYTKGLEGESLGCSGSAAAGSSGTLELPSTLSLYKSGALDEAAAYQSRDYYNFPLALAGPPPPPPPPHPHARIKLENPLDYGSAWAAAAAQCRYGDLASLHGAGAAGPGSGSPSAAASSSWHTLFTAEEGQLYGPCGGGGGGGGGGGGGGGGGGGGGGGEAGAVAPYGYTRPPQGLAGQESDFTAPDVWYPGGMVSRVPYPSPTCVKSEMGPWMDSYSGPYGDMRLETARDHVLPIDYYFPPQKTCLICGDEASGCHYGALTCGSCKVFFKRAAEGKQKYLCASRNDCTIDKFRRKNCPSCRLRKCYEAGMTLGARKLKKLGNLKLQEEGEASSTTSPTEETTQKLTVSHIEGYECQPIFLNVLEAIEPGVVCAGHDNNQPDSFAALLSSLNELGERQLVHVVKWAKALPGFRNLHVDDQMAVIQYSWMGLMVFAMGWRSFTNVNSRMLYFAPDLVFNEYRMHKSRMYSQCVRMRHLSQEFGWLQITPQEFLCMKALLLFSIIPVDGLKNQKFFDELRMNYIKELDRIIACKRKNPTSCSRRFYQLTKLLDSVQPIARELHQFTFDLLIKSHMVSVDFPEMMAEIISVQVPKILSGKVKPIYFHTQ

In the case of `O=NN1CCCCCCC1`, the outcome in experiment [1], in [5] and in experiment [6] was inactive. The Potency entry in [2], in experiment [3] and in experiment [4] was “inactive” throughout.
On to `Clc1ccccc1Cl`, for which the compound was classed as inactive in experiment [1], in [5] and in [6]. Besides, the Potency result in experiment [2], in [3] and in experiment [4] was “inactive” in each case.
Regarding `CCCCOC(=O)c1ccccc1C(=O)OCCCC`, the compound was classed as inactive in experiment [1], in [5] and in experiment [6]. The Potency in [2] is 24.3 µM (active). The Potency entry in [3] and in experiment [4] was “inactive” each time.
As for `CC(C)(C)OOC(C)(C)C`, the compound was called inactive in [1], in experiment [5] and in experiment [6]. Moreover, the Potency result in experiment [2], in experiment [3] and in experiment [4] was “inactive” in each case.
Take `CCNc1nc(NC(C)C)nc(SC)n1`: the outcome in [1], in [5], in experiment [7], in experiment [8], in experiment [6] and in [9] was inactive. For the same compound, the Potency entry in [2] was “inactive and 61.1 µM (active)”; in experiment [3], 61.1 µM (active); in [4], 61.1 µM (active).
As to `COCCl`, the compound was called inactive in experiment [1], in experiment [5], in experiment [7], in experiment [8], in experiment [6] and in experiment [9]. The Potency result in experiment [2], in experiment [4] and in [10] was “inactive” in each case. In addition, the Potency result in experiment [3] was “inactive and 13.8 µM (active)”.
With `COC(=O)NS(=O)(=O)c1ccc(N)cc1`, the compound was classed as inactive in experiment [1], in [5] and in experiment [6]. In addition, the Potency result in experiment [2], in [3] and in experiment [4] was “inactive” each time.
On to `Cc1cc(-c2cc(C)c(N)c(C)c2)cc(C)c1N`, for which the compound was classed as inactive in [1], in experiment [5] and in [6]. Moreover, the Potency result in experiment [2], in [3] and in experiment [4] was “inactive” in each case.
As to `CCCCCOC(=O)c1ccccc1C(=O)OCCCCC`, the result in experiment [1], in experiment [5] and in experiment [6] was inactive. Also, in experiment [2], the Potency entry is “inactive and 61.1 µM (active)”. Further, the Potency result in [3] and in [4] was “inactive” in each case.
With `CC1C=[C-]C=C1.[C-]#[O+].[C-]#[O+].[C-]#[O+].[Mn]`, the call in [1], in [5] and in experiment [6] was inactive. The Potency entry in experiment [2], in [3] and in [4] was “inactive” throughout.
`CN(N=O)c1ccccc1`: the call in experiment [1], in experiment [5] and in experiment [6] was inactive. Also, the Potency result in [2], in experiment [3] and in experiment [4] was “inactive” in each case.
With `CC(Br)C(=O)O` (stereo unspecified), the outcome in experiment [1], in experiment [5] and in [6] was inactive. For the same compound, the Potency result in [2], in experiment [3] and in experiment [4] was “inactive” in each case.
For `O=c1n(Cl)c(=O)n(Cl)c(=O)n1Cl`, the call in [1], in experiment [5] and in experiment [6] was inactive. Further, the Potency entry in experiment [2], in experiment [3] and in [4] was “inactive” each time.
As to `C#CCN(C)[C@H](C)Cc1ccccc1`, the result in [1], in [5] and in experiment [6] was inactive. In addition, the Potency entry in experiment [2], in [3] and in [4] was “inactive” throughout.
In the case of `CC(C)(Cl)Cl`, the result in experiment [1], in experiment [5] and in [6] was inactive. The Potency entry in [2], in experiment [3] and in experiment [4] was “inactive” in each case.
As for `CNC(=O)Oc1ccccc1OC(C)C`, the compound was classed as inactive in experiment [1], in experiment [5] and in experiment [6]. In addition, the Potency entry in experiment [2], in experiment [3] and in experiment [4] was “inactive” throughout.
Take `CCC[N+](=O)[O-]`: the result in [1], in experiment [5] and in experiment [6] was inactive. Moreover, the Potency entry in [2], in experiment [3] and in experiment [4] was “inactive” in each case.
For the compound `O=Cc1cccc(Oc2ccccc2)c1`, the outcome in experiment [1], in [5] and in experiment [6] was inactive. Moreover, the Potency result in experiment [2], in experiment [3] and in experiment [4] was “inactive” throughout.
As to `Cc1ccc([N+](=O)[O-])cc1C`, the outcome in experiment [1], in experiment [5] and in experiment [6] was inactive. Moreover, the Potency entry in experiment [2], in experiment [3] and in experiment [4] was “inactive” throughout.
As for `CC(C)C#N`, the result in [1], in [5] and in experiment [6] was inactive. Moreover, the Potency result in experiment [2], in experiment [3] and in experiment [4] was “inactive” in each case.
In the case of `CN=C=S`, the compound was called inactive in [1], in [5] and in experiment [6]. In addition, the Potency entry in experiment [2], in experiment [3] and in experiment [4] was “inactive” throughout.
Take `c1ccc2c(c1)Oc1ccccc1O2`: the outcome in experiment [1], in experiment [5] and in experiment [6] was inactive. Moreover, the Potency result in experiment [2], in [3] and in experiment [4] was “inactive” each time.
Turning to `O=NN1CCCC1`, the compound was called inactive in experiment [1], in experiment [5] and in experiment [6]. Also, the Potency entry in experiment [2], in [3] and in [4] was “inactive” each time.
Regarding `CC1OC(C)OC(C)O1` (stereo unspecified), the compound was called inactive in experiment [1], in experiment [5] and in experiment [6]. The Potency result in experiment [2], in experiment [3] and in experiment [4] was “inactive” in each case.
